HTT ATP protect: protects HTT-Q103 PC12 cells, measured by ATP; PC12 HTT-Q103 induced, cytoprotection, ATP luminescence, 40 h; Potency, µM (doses to about 56.4 µM), inactives show cytoprotection (ATP increase), actives largely listed as activators; 230,000 tested, 0.14% active; AID 1471; also: potency is read from the fitted curve at half-maximal effect; % of control where 0% means no effect; nearly all actives have a fitted effect of over 45% in size
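Huntington model: PC12 line, ecdysone-inducible HTTQ103 exon1–GFP, tebufenozide 100 nM. Test articles in a dose series. Endpoint luminescence from cellular ATP.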
ALDH1A1 block: inhibitors of human aldehyde dehydrogenase 1A1; AID 1030; 220,000 tested, 7.3% active; Purified ALDH1A1, NADH fluorescence, propionaldehyde substrate; P00352; Potency, µM (series often up to 75.3 µM), for the others: at the top dose activity, negative = inhibition, hits mostly inhibitors; active = well fitted inhibition curve with a large enough effect, not every such curve was filed as active; inconclusive = small, poorly fitted or top-dose-only effect, or another doubt; inactive = no such curve, though single readings can be large or run the other way;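 also: potency is read from the fitted curve at half-maximal effect; plate controls were no enzyme wells and a reference inhibitor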
HPGD block: HPGD (human) dehydrogenase inhibition; P15428; purified HPGD, NADH fluorescence kinetic, PGE2 substrate; Potency, µM, for the others: at the top dose activity change, negative = inhibition, usual class: inhibitors; 150,000 tested, 4.3% active; active = well fitted inhibition curve with a large enough effect, not every such curve was filed as active; inconclusive = small, poorly fitted or top-dose-only effect, or another doubt; inactive = no such curve, though single readings can be large or run the other way; also: potency is read from the fitted curve at half-maximal effect; % is scaled to controls: 0 for no effect and ±100 for the full control effect
Target sequence (P15428 whole entry, looked up): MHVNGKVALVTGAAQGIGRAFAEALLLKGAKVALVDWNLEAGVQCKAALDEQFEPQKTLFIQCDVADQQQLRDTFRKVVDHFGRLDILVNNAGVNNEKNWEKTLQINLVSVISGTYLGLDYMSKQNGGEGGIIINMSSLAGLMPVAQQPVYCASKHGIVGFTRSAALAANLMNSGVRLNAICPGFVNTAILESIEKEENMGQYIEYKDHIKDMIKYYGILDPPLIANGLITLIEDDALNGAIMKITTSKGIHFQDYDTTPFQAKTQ
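20 nM HPGD preincubated 15 min at room temperature with compound in 50 mM Tris-HCl pH 8, 0.01% Tween 20. Started with 1 mM NAD+ and 30 uM prostaglandin E2; NADH fluorescence (360/450 nm) read 5 times over 30-s intervals, last minus first.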
HTT aggregate: inhibitors of mutant huntingtin aggregate formation in PC12 cells. PC12 HttQ103-GFP aggregates, Acumen cytometry, 40 h. Potency, µM (series often up to 46.1 µM), for the others: at the top dose activity change, negative = inhibition, actives largely listed as inhibitors. 220,000 tested, 1.1% active; also: potency is read from the fitted curve at half-maximal effect; % is scaled to controls: 0 for no effect and ±100 for the full control effect; nearly all actives have a fitted effect of over 60% in size
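Huntingtin Q103 exon 1–GFP aggregates in induced PC12 cells (100 nM tebufenozide) were quantified by cytometry from lysates, with compounds dosed in titration.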
GoLoco inh red: inhibitors of human Gai1-RGS12 GoLoco interaction (red fluorophore); 230,000 tested, 0.44% active; Gai1:RGS12 GoLoco peptide FP, rhodamine, 10 min; Potency, µM (highest dose often 61.6 µM), inactives show at the top dose activity, negative = inhibition, usual class: inhibitors; P63096; active = well fitted inhibition curve with a large enough effect, not every such curve was filed as active; inactive = no such curve, though single readings can be large or run the other way; also: potency is read from the fitted curve at half-maximal effect; % is scaled to controls: 0 for no effect and ±100 for the full control effect; nearly all actives have a fitted effect of over 30% in size
Target sequence (P63096 whole entry, looked up): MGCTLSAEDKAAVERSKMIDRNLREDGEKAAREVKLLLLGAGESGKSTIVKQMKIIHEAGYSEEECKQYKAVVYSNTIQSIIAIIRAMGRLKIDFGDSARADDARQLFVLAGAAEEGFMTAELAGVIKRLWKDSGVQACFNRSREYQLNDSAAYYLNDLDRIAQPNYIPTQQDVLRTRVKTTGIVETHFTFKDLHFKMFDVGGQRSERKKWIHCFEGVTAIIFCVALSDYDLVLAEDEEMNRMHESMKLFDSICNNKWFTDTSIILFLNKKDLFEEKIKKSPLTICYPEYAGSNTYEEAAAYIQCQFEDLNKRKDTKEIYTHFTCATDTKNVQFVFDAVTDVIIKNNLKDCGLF
PNC inhibitor: blocks assembly of the perinucleolar compartment; PC3M PTB-GFP, PNC prevalence imaging, 16 h; stronger effect = lower value; activity change (PNC), negative = inhibition, % at 10 µM; 140,000 tested, 3.1% active; AID 2417;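 active = readout at or below -70, meaning at least 70% loss of cells showing the perinucleolar compartment, a nuclear body marking cancer cells; inconclusive = readout between -30 and a set limit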;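 also: plate controls were DMSO wells for no effect and camptothecin positive control wells for full effect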
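PC3M cells stably expressing PTB-GFP, 750–1000 cells/well, treated 16 h at 37 °C with compound (23 nl of library stock), in duplicate. After paraformaldehyde fixation and Hoechst stain, imaged at 20x; PNC prevalence scored by image analysis.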
Numbers without * were called inactive; ? = inconclusive; / = not tested or not shown; [ ] = another dose, or the depositor's remark. Sampled rows, rich in hits. Any-hit rate of the full collection: about 11%. Unless noted, calls follow the shape of the dose curve; as a rule, active = well fitted curve in the direction sought with a large enough effect; inconclusive = small, poorly fitted or top-dose-only effect, or another doubt; inactive = no such curve, though single readings can be large; an effect the other way counts as inactive or inconclusive.

SMILES	HTT ATP protect	ALDH1A1 block	HPGD block	HTT aggregate	GoLoco inh red	PNC inhibitor
CCN(CC)CCc1c(C)[nH]c(C(=O)OCc2ccccc2)c1C	17%	20µM*	-3%	-14%[9.22 µM]	-6%	?
Cc1ccc(S(=O)(=O)N(C)C)cc1NC(=O)CN1CCN(Cc2ccccc2)CC1	-6%	1%	/	-1%	4%	/
Cc1ccc(NC2=C(CC(=O)O)C(c3ccccc3)N(c3ccc(C)cc3)C2=O)cc1 (configuration not stated)	-11%[10 µM]	?	-15%	-5%	5%	50
COc1ccc(CC(NC(C)=O)C(=O)NC2CCN(c3nnnn3-c3ccccc3)CC2)cc1OC (configuration not stated)	12%[10 µM]	10µM*	/	2%[9.22 µM]	14%	/
CCOC(=O)c1c(C)oc2c1c(CN1CCN(CCO)CC1)c(O)c1ccccc12	-26%	0.35µM*	/	17%	9%	/
FC(F)(F)C(F)(F)C(F)(F)C(F)(F)C(F)(F)C(F)(F)F	10%	/	/	1%	/	/
CNCc1sccc1C	10%	3%	/	2%	5%	/
Cc1ccc(-n2c(C)n[nH]c2=S)cc1	12%[10 µM]	11%	-16%	-9%	-3%	29
C[C@H]1Cc2c(-c3ccccc3)nc3c(c2CO1)CN(S(=O)(=O)c1ccc2c(c1)OCCN2C)CC3	-20%[10 µM]	-4%[13.5 µM]	-9%	/	-7%[14.2 µM]	/
c1cncc(-c2nc(N3CCCCCC3)c3ccccc3n2)c1	-3%[0.074 µM]	1.4µM*	-20%	-7%	23%	1
Cc1sc(NC(=O)Cc2ccc3c(c2)OCO3)nc1-c1ccc2c(c1)CCN2C(=O)c1cccc(F)c1	19%[10 µM]	?	-20%	33%	34%	-119*
COc1cccc(N2CCN(CC(=O)C34CC5CC(CC(C5)C3)C4)CC2)c1	-7%	16µM*	-8%	0%[9.22 µM]	2%	?
O=C(O)CCn1cnc2c(=S)nc[nH]c21	11%[10 µM]	-12%[13.5 µM]	0%	/	1%[14.2 µM]	/
CN(C)C(=O)c1ccc(-c2ccc3ncnc(Nc4ccccc4)c3c2)cc1	-103%	?	/	/	14%	/
O=C(N/N=C/c1cc([N+](=O)[O-])c(N2CCOCC2)cc1N1CCOCC1)c1cccnc1	-35%	?	/	4%	1%	/
Cc1ccc2[nH]c(=O)c(CN(Cc3nnnn3C3CCCC3)C3CCCCC3)cc2c1	-12%[10 µM]	25µM*	-10%	-11%	-5%	-100*
Fc1cccc(NC(=S)NNc2c3ccccc3nc3ccccc23)c1	-23%	3.2µM*	/	?	63%	/
COC(=O)CCC(=O)Nc1sc(C)c(C)c1C(N)=O	11%	13µM*	14µM*	-1%	-10%	14
CCN(CC)S(=O)(=O)c1ccc(S(=O)(=O)Nc2ccc3c(c2)oc2ccccc23)cc1	-10%	?	-17%	?	5%	-27
NS(=O)(=O)c1ccc(CCN2C(=O)/C(=C\c3ccc(Cl)cc3)SC2=S)cc1	8%[10 µM]	?	-2%	?	4%	-84*
COC(=O)CC1=C(C(=O)OC)C(c2cccs2)C(C#N)=C(N)O1 (configuration not stated)	-14%[10 µM]	?	-35%	-2%	6%	-119*
N#CCSc1nnc(COc2cccc3ccccc23)n1-c1ccccc1	-33%	?	-26%	?	6%	-24
COc1ccccc1-c1c(C#N)c(N)nc2c1CCc1ccccc1-2	-23%[10 µM]	5%	?	7%	4%	?
COc1cc(C)c(Br)cc1S(=O)(=O)NCc1ccncc1	-18%	-2%	/	17%	10%	/
COC(=O)c1ccc2c(=O)n(CCO)c(=S)[nH]c2c1	6%[0.074 µM]	-11%	-12%	16%	-22%	?
SMILES	HTT ATP protect	ALDH1A1 block	HPGD block	HTT aggregate	GoLoco inh red	PNC inhibitor
Cc1ccc(S(=O)(=O)NCCNC(=O)N2CCOCC2)cc1	-22%[10 µM]	-1%	-8%	-7%[9.22 µM]	-1%	7
C[C@H](NC(=O)OC(C)(C)C)C(=O)N/N=C/c1ccc2nccnc2c1	34%[10 µM]	/	/	-2%[9.22 µM]	4%	/
CCCCCCOC(=O)CCc1c(C)nc(N)[nH]c1=O	11%	19%	1%	-3%	-3%	29
Cc1ccc(CC(=O)Nc2cccc([N+](=O)[O-])c2)cc1	-17%	-5%	/	-11%[9.22 µM]	-7%	/
NN(CC(=O)O)CC(=O)O	8%[10 µM]	-5%[13.5 µM]	-1%	/	1%[14.2 µM]	/
S=c1[nH]nc(-c2ccco2)n1/N=C/c1ccc(Cl)cc1Cl	-23%	?	2.2µM*	-24%	-4%	-1
O=[n+]1c2c(n([O-])c3cc(F)c(F)cc31)CCCC2	-18%	?	18µM*	8%	-9%	8
Cc1nc(NC(=O)CSc2ccccc2N)sc1C	-29%[10 µM]	22µM*	-19%	-29%	6%	-25
O=C(O)c1ccc(O)cc1O	-4%	-6%	-3%	/	-10%	/
Cc1cccc(-n2c(-c3csc4ccccc34)n[nH]c2=S)c1	/	?	14µM*	10%	3%	-1
CC(=O)Nc1ccc(S(=O)(=O)NC2=C(N3CCN(c4ccc(F)cc4)CC3)C(=O)c3ccccc3C2=O)cc1	-87%	7.1µM*	-23%	?	-13%	1
CCN1C(=O)c2cccc3c(NC(=O)C4CCCCC4)ccc1c23	-21%	4µM*	/	-1%	/	?
CCN(CC)S(=O)(=O)c1ccc(NC(=O)c2ccc(NS(C)(=O)=O)cc2)cc1	-7%	?	-19%	-12%	4%	20
O=C1CC(SC(=Nc2ccccc2)Nc2ccccc2)C(=O)N1c1ccc(Cl)c(Cl)c1 (configuration not stated)	/	?	-21%	27%	14%	44
C[N+]1(CCC[N+]2(C)C[C@H]3[C@H](C2)[C@H]2C=C[C@@H]3CC2)CCOCC1 (some centres not stated)	-14%[10 µM]	7%[13.5 µM]	3.2µM*	/	-3%[14.2 µM]	/
Cc1c(C(=O)c2ccc(N(C)C)cc2)c2ccccn2c1CCC#N	-48%	16µM*	/	-14%	3%	/
CCOc1ccccc1-n1nnnc1SCC(=O)NCc1ccco1	/	?	/	/	9%	/
CCC1CCCCN1CC(=O)c1c(C)[nH]c2ccc(OC)cc12 (configuration not stated)	-3%[10 µM]	0%	/	-16%[9.22 µM]	10%	/
O=C(NCN1C(=O)C2C3C=CC(C3)C2C1=O)OC1CCCCC1 (configuration not stated)	-21%	3%	-9%	-8%	4%	27
CN=C(NC#N)Nc1ccc(C2=NNC(=O)CC2C)cc1 (configuration not stated)	-21%	-2%	-8%	/	-12%	/
COc1cccc(Nc2ncc3nc(-c4cc(F)cc(F)c4)c(=O)n(CCC#N)c3n2)c1	-8%	6%	-14%	/	20%	/

Bioassay records (PubChem BioAssay)
